Laboratory results from ChEMBL document CHEMBL1961873, “Compounds: GSK PKIS; Assays: Nanosyn kinase panel” (2012).

Target: T1, Discoidin domain-containing receptor 2 (Homo sapiens) (UniProt Q16832)
T1 sequence (whole entry): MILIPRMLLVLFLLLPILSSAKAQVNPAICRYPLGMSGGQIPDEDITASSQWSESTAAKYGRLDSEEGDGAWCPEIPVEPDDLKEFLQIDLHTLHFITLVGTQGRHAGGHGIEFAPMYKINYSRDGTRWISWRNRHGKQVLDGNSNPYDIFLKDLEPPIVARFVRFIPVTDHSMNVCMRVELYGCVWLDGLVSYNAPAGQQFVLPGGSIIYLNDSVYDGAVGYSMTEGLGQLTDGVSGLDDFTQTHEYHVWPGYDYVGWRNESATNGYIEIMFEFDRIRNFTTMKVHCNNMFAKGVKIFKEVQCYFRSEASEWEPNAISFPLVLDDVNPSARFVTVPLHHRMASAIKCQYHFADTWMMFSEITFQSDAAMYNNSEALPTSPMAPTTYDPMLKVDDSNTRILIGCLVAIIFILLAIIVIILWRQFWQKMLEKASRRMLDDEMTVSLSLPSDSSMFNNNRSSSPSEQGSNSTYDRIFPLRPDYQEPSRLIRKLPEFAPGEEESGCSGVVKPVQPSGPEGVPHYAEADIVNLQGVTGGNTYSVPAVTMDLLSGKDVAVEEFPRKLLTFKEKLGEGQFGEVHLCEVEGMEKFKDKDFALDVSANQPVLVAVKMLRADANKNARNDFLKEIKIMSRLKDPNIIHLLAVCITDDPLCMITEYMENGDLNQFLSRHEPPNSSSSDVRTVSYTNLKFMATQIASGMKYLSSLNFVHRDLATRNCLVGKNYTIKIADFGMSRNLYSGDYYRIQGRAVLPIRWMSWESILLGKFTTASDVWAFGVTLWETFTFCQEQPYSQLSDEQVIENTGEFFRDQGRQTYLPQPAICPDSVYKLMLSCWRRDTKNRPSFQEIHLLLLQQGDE
Settings: at 1 µM
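Note: reported figure is the mean inhibition of DDR2.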

Row | Compound | inhibition [%]
1 | CC(=O)Nc1cccc(C#Cc2cncnc2Nc2ccc(OCc3cccc(F)c3)c(Cl)c2)c1 | 7.91
2 | Nc1nc(-c2cccc(Cl)c2)c(-c2ccc3ncccc3n2)s1 | -6.1
3 | CNC(=O)c1cncc(/C=C/c2ccccc2Cl)c1 | 6.62
4 | CCn1c(-c2nonc2N)nc2c(C#CC(C)(C)O)ncc(OC3CCNCC3)c21 | 1.03
5 | CCn1c(-c2nonc2N)nc2ccccc21 | 2.19
6 | Cc1ccc(O)cc1Nc1ccnc2cc(-c3ccccn3)ccc12 | 74
7 | Nc1ncc(-c2cccc(S(N)(=O)=O)c2)c2scc(-c3ccc(F)c(Cl)c3)c12 | 11.2
8 | COc1cc2c(cc1Nc1nc(Nc3ccsc3C(N)=O)c3cc[nH]c3n1)N(C(=O)CN(C)C)CCC2(C)C | 1.72
9 | COc1ccc2[nH]c3c4[nH]c5ccc(OC)cc5c4c4c(c3c2c1)C(=O)NC4=O | 16.8
10 | Fc1ccc(-c2nn3ccccc3c2-c2ccncc2)cc1 | 5.54
11 | COc1ccc(-c2cc(-c3c[nH]nc3-c3ccccn3)ccn2)cc1 | 3.66
12 | c1cc(-c2cnn3nc(N4CCOCC4)ccc23)nc(NC2CC2)n1 | 3.9
13 | NS(=O)(=O)c1ccc(Nc2ncc(-c3ccccc3)o2)cc1 | 4.71
14 | CCN(CC)S(=O)(=O)c1ccc(OC)c(Nc2ncc(-c3ccccc3)o2)c1 | 17.5
15 | CC(=O)NCc1cccc(C#Cc2cncnc2Nc2ccc(OCc3cccc(F)c3)c(Cl)c2)c1 | 1.46
16 | COc1ccc(-c2oc3ncnc(N)c3c2-c2ccc(NC(=O)Nc3cc(C(F)(F)F)ccc3F)cc2)cc1 | 87.3
17 | CCn1cc(-c2ccnc3[nH]ccc23)c(-c2cccc(NC(=O)Nc3ccc(OCc4ccccc4)cc3)c2)n1 | 21
